Data on 40 compounds can be found in PubChem BioAssay (EPA / NIEHS).

Activity calls are given as the source filed them. Rule for the calls: active = hit-call score of the fitted dose curve at least 0.9, where 1 is the maximum; inactive = score below 0.9.

This test can be described thus: APR_HepG2_CellLoss_1hr: Apredica 1-hour HepG2 Assay for Cell Loss (AID 2282668).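 Note: curves fitted both ways against DMSO so gain or loss of cells counts.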 Particulars: high-content imaging. On the procedure:
APR_HepG2_1hr is a cell-based, multiplexed-readout assay that uses HepG2, a human liver cell line, with measurements taken at 1 hour after chemical dosing in a 384-well plate.APR_HepG2_CellLoss_1hr is one of 10 assay component(s) measured or calculated from the APR_HepG2_1hr assay. It is designed to make measurements of cell number, a form of viability reporter, as detected with fluorescence intensity signals by HCS Fluorescent Imaging technology.Data from the assay component APR_HepG2_CellLoss_1hr was analyzed into 1 assay endpoint. This assay endpoint, APR_HepG2_CellLoss_1hr, was analyzed with bidirectional fitting relative to DMSO as the negative control and baseline of activity. Using a type of viability reporter, measures of all nuclear dna for gain or loss-of-signal activity can be used to understand the viability at the cellular-level. Furthermore, this assay endpoint can be referred to as a secondary readout, because this assay has produced multiple assay endpoints where this one serves a viability function. To generalize the intended target to other relatable targets, this assay endpoint is annotated to the cell cycle intended target family, where the subfamily is proliferation.
Cells were treated with dimethyl sulfoxide (DMSO) as a solvent control at a final concentration of 0.5% v/v or with compounds in DMSO with a resulting final DMSO concentration of 0.5% v/v. Compound treatment was done at concentrations of 0.39, 0.78, 1.56, 3.12, 6.24, 12.5, 25, 50, 100, and 200 uM in duplicate on each plate. Cells were treated with compounds for 1, 24, or 72 hr. Carbonyl […] m-chloro-phenylhydrazone (CCCP) and taxol were used as positive controls for mitochondrial function and cytoskeletal stability, respectively; DMSO served as the negative control for this experiment. Cells were fixed by the direct addition of 50 uL formaldehyde in Hank's Balanced Salt Solution (HBSS) to a final concentration of 3.7%. After incubation in the fixation medium for 30 min at room temperature (293-298 K), cells were rinsed twice with HBSS and treated with cell permeabilization buffer (16 uL of 0.5% Triton X-100) for 10 min at room temperature (293-298 K) before labeling. For mitochondrial membrane potential and mitochondrial measurements, pre-fixed cells were incubated with 50 uL of MitoTracker Red CMXRos (Invitrogen) at a concentration of 250 nM for 30 min before fixation. In the remaining cases, post-fixed cells were labeled by incubation with a multiplexed mixture of primary antibodies in HBSS for 60 min at room temperature (293-298 K) to detect immunoreactivity of c-Jun (1:500), phospho-histone H3 (1:100), phospho-histone H2A.x (1:200), p53 (1:400), alpha-tubulin (1:200) and Hoechst 33342 (2 ug/mL). Cells were labeled for multiplexed imaging on two separate plates: a) Hoechst 33342, MitoTracker Red, phospho-histone H3, and alpha-tubulin, and b) Hoechst 33342, phospho-histone H2A.x, and c-Jun. A final rinse with HBSS (50 uL) was performed before analysis. The primary and secondary antibodies for the proteins were phospho-histone H3 (rabbit anti-phospho-histone H3 and FITC-donkey anti-rabbit IgG), phospho-histone H2A.x (mouse anti-phospho-histone H2A.x and FITC-donkey anti-mouse IgG), c-Jun (rabbit anti-phospho-c-Jun and Cy3-donkey anti-rabbit IgG), p53 (sheep anti-p53 and Cy5-donkey anti-sheep IgG), alpha-tubulin (mouse anti-alpha-tubulin and Cy5-donkey anti-mouse IgG). These antibodies are available as the CellCiphr HepG2 assay kit (Millipore).Digital images of each well were captured using a Cellomics ArrayScan VTI (Thermo Scientific Cellomics) (0.8 NA objective, 0.63x optical coupler, and XF-93 filter set) at 20x magnification. The images were acquired using the autofocus feature of the ArrayScan instrument, which entails the following steps. First, the camera focuses on channel 1 (Hoechst 33342), where nuclei are identified. Second, a Z offset of 1 um is used for capturing mitochondria (MitoTracker Red). […]
Take `Cc1cnc(C2=NC(C)(C(C)C)C(=O)N2)c(C(=O)O)c1` (stereo not given): the outcome was inactive.

For `CCCC(=NOCC)C1=C(O)CC(CC(C)SCC)CC1=O` (stereo not given), the compound was called inactive. The same measure for `Nc1cnn(-c2ccccc2)c(=O)c1Cl`: “inactive”; for `COC(=O)c1c(C(F)F)nc(C(F)(F)F)c(C2=NCCS2)c1CC(C)C`: “inactive”. The same measure for `COP(=O)(OC)O/C(C)=C/C(=O)N(C)C`: “inactive”. The same measure for `COC(=O)NC(=S)Nc1ccccc1NC(=S)NC(=O)OC`: “inactive”; for `Cc1ccc(N=CN(C)C=Nc2ccc(C)cc2C)c(C)c1`: “inactive”; for `Clc1cccc(C(Cl)(Cl)Cl)n1`: “inactive”.

For the compound `CCCCOCN(C(=O)CCl)c1c(CC)cccc1CC`, the call was inactive. As for `CC(C)Oc1cccc(NC(=O)c2ccccc2C(F)(F)F)c1`, the result was inactive. The same measure for `CSC(=O)c1c(C(F)F)nc(C(F)(F)F)c(C(=O)SC)c1CC(C)C`: “inactive”. In the case of `COc1cc(Cl)c(OC)cc1Cl`, the outcome was inactive. The same measure for `CC1(C)C(C=C(Cl)Cl)C1C(=O)OC(C#N)c1cccc(Oc2ccccc2)c1` (stereo not given): “inactive”. `CCNC(=O)NC(=O)C(C#N)=NOC`: the compound was called inactive. The same measure for `CS(=O)(=O)c1cc(C(F)(F)F)ccc1C(=O)c1cnoc1C1CC1`: “inactive”; for `CC1(C)CON(Cc2ccccc2Cl)C1=O`: “inactive”. The same measure for `CCCCC(O)(Cn1cncn1)c1ccc(Cl)cc1Cl` (stereo not given): “inactive”; for `CCCCC(C#N)(Cn1cncn1)c1ccc(Cl)cc1` (stereo not given): “inactive”. Regarding `COCC(=O)N(c1c(C)cccc1C)C(C)C(=O)OC` (stereo not given), the compound was classed as inactive. The same measure for `CCCN(CC)CC1COC2(CCC(C(C)(C)C)CC2)O1` (stereo not given): “inactive”. The same measure for `O=c1n(Cl)c(=O)n(Cl)c(=O)n1Cl`: “inactive”; for `COCc1cnc(C2=NC(C)(C(C)C)C(=O)N2)c(C(=O)O)c1` (stereo not given): “inactive”; for `CC(C)N1C(=O)c2ccccc2NS1(=O)=O`: “inactive”. In the case of `COP(=S)(OC)SCn1nnc2ccccc2c1=O`, the call was inactive. The same measure for `CNC(=O)Oc1cccc2ccccc12`: “inactive”; for `COc1cc(OC)nc(NC(=O)NS(=O)(=O)c2ncccc2OCC(F)(F)F)n1`: “inactive”. The same measure for `COC(=O)N(C(=O)N1CO[C@@]2(C(=O)OC)Cc3cc(Cl)ccc3C2=N1)c1ccc(OC(F)(F)F)cc1`: “inactive”. With `O=P(O)(O)CCCl`, the call was inactive. As to `CCNP(=S)(OC)O/C(C)=C/C(=O)OC(C)C` (stereo not given), the outcome was inactive.

Take `CCN(CC)c1nc(C)cc(OP(=S)(OC)OC)n1`: the result was inactive.

As for `CCSC(=O)N1CCCCCC1`, the result was inactive. `COc1ccc(-c2ccccc2)cc1NNC(=O)OC(C)C`: the outcome was inactive.

Regarding `O=C(O)c1c(Cl)ccc2cc(Cl)cnc12`, the call was inactive. As to `Nc1c(Cl)c(Cl)nc(C(=O)O)c1Cl`, the outcome was inactive. For the compound `CNC(=O)N(C)c1nnc(C(C)(C)C)s1`, the result was inactive. The same measure for `C=C(C)CN(CC)c1c([N+](=O)[O-])cc(C(F)(F)F)cc1[N+](=O)[O-]`: “inactive”. Regarding `CN/C(=N\[N+](=O)[O-])NCc1cnc(Cl)s1`, the compound was called inactive. With `CCOc1cc(C(C)(C)C)ccc1C1COC(c2c(F)cccc2F)=N1` (stereo not given), the call was inactive. Consider `Clc1nc(Cl)nc(Nc2ccccc2Cl)n1`, for which the compound was classed as inactive. Take `O=C(Nc1ccccc1-c1ccc(Cl)cc1)c1cccnc1Cl`: the call was inactive.
